An excerpt weighted towards active compounds, which were near 3.7% of everything screened.
BoNT F protease – BoNT F light chain protease inhibition. 0.22% of 360,000 active. inhibition, % at 10 µM. Multiplex microsphere protease cleavage assay, flow cytometry. AID 588497; in the data active = inhibition above about 35%, passing the limit was not always enough; inconclusive = no clear call, values can overlap the other calls; also: plate controls were buffer without enzyme for full effect and enzyme alone for no effect
Bead autofluor – compound fluorescence in toxin protease inhibitor counterscreen | compound autofluorescence counterscreen, microsphere flow cytometry; hits give high values | 3.1% of 360,000 active | fluorescence intensity (concentration not given with the values); in the data active = fluorescence intensity above about 16000; inconclusive = no clear call, values can overlap the other calls
BoNT A protease – blocks Botulinum neurotoxin A light chain protease; multiplex microsphere protease substrate cleavage, flow cytometry; inhibition, % at 10 µM; 0.17% of 360,000 active; AID 588499; also: plate controls were buffer without enzyme for full effect and enzyme alone for no effect
Anthrax LF inh2 – blocks Bacillus anthracis lethal factor protease | P15917 | multiplex microsphere protease cleavage assay, LF | inhibition, % at 10 µM | 0.12% of 360,000 active | AID 588501; also: plate controls were buffer without enzyme for full effect and enzyme alone for no effect
MazF activator – MazEF (E. coli) toxin RNase activation; 0.32% of 350,000 active; P0AE70; activation, % at 20 µM; FAM/BHQ RNA-DNA oligo cleavage fluorescence, 5 h; in the data active = activation above about 50%
Target sequence (P0AE70 whole entry, looked up): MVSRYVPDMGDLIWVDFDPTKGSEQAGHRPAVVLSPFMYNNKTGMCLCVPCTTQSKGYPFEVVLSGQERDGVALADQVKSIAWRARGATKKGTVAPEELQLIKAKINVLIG
* marks the source's active call; other numbers are inactive results; u = inconclusive; x = not tested or not shown. Rule as the data show it, unless noted: active = inhibition above about 30%; inconclusive = no clear call, values can overlap the other calls; inactive = below that.

SMILES | BoNT F protease | Bead autofluor | BoNT A protease | Anthrax LF inh2 | MazF activator
Cc1cccc(-c2nnc3sc(-c4ccccc4C)nn23)c1 | -4 | 16434* | -1 | -4 | 2
COc1ccc2c(CN3CCN(c4ccccc4F)CC3)cc(=O)oc2c1 | 1 | 5454 | 1 | -4 | x
O=C(Nc1ccon1)c1cc2c(s1)CCCC2 | 5 | 22744* | u | 1 | 7
Cc1cccn2c(CN[C@H]3CCCCNC3=O)c(C(=O)N3CCOCC3)nc12 | 0 | 4206 | 0 | 0 | -8
COc1ccc(/C=C2\SC(=S)N(CCCC(=O)Nc3cc(C)on3)C2=O)cc1OC | 6 | 6076 | 0 | 0 | 150*
COc1ccc(N2CCCC2)c(NC(=O)c2ccc(Br)o2)c1 | 4 | 4184 | 2 | -2 | 63*
CO/N=C/c1cc([N+](=O)[O-])ccc1Sc1ccc(C)cc1 | 2 | 21195* | u | -1 | -9
CCOC(=O)C1CCN(C(=O)Nc2ccc(OC(F)(F)F)cc2)CC1 | u | 4424 | -1 | 3 | 7
CCCCC(CC)C(=O)Nc1cc(C(=O)NCCC)ccc1N1CCC2(CC1)CC(c1cccc(Br)c1)=NO2 (stereo unspecified) | 1 | 3969 | -1 | 0 | -9
Cc1cccc(C)c1NC(=O)C1c2ccccc2OCC(=O)N1Cc1ccc2c(c1)OCO2 (stereo unspecified) | -2 | 4125 | -1 | -10 | x
O=C(NCc1ccncc1)C12CC3CC(CC(C3)C1)C2 | -4 | 3203 | 0 | -1 | 3
CCn1c(=O)cc(OCC(=O)NC2CCCCC2)c2ccccc21 | -3 | 16641* | -2 | 0 | 3
COc1ccccc1N1CCN(C(=O)c2ccc(CS(=O)(=O)c3ccccc3OC)o2)CC1 | -4 | 16680* | -1 | -1 | -13
CC1CCC(NC(=O)COC(=O)c2cccnc2Cl)CC1 (stereo unspecified) | -5 | 4024 | -1 | -6 | 4
C/C(=N/NC(=O)c1cc(-c2cccc([N+](=O)[O-])c2)n[nH]1)c1ccc(Cl)cc1 | 1 | 10348 | 0 | -1 | 56*
Cc1ccc(OCC(=O)N/N=C2\CCOc3c(C)cccc32)cc1 | -1 | 22762* | 2 | 0 | 4
COc1ccc(CCNC(=O)Cn2c(=O)n(CCCC(=O)NCc3ccco3)c(=O)c3sccc32)cc1OC | -2 | 5088 | -1 | -3 | -3
Cc1ccccc1C(=O)NCC(c1ccco1)N1CCc2ccccc2C1 (stereo unspecified) | -11 | u | -2 | u | 3
COc1ccc(S(=O)(=O)N2CCC(C(=O)NCC3CC3)CC2)cc1 | 5 | 3057 | -2 | 4 | 4
O=C(NCCCn1ccnc1)c1ccccc1Br | -13 | 3273 | 0 | 5 | -5
CCN(CC)c1ccc(NC(=O)COC(=O)c2cccs2)cc1 | 0 | 22712* | 0 | -3 | -2
O=C(CN1CCN(c2nc(-c3ccc(F)cc3)cs2)CC1)Nc1ccc2c(c1)OCO2 | -6 | 16899* | -2 | -5 | 0
O=C(NCc1ccco1)c1cc(-c2cccc(Cl)c2)on1 | 3 | 21505* | 3 | -12 | -9
CCOC(=O)c1c(-c2ccccc2)oc2ccc(O)cc12 | 8 | 4127 | 3 | 3 | 8
COc1cccc(-c2nc(NC(C)C)c3ccccc3n2)c1O | -7 | 24838* | -4 | -6 | 0
SMILES | BoNT F protease | Bead autofluor | BoNT A protease | Anthrax LF inh2 | MazF activator
Cc1ccc(C(=O)NNC(=O)CSc2nnc(-c3ccncc3)n2C)cc1 | 0 | 16351* | 0 | 0 | 9
O=Nc1c(-c2c(O)[nH]c3cc(Br)ccc23)[nH]c2ccccc12 | -76 | 5297 | 0 | -36 | 55*
CCOC(=O)N1CCN(C(=O)CCc2c(C)nc3c(c(C)nn3-c3ccc(C)c(C)c3)c2C)CC1 | -4 | 20186* | -1 | -8 | 9
O=C(NCc1ccc2c(c1)OCO2)C1CCN(S(=O)(=O)N2CCCCC2)CC1 | 3 | 10814 | 0 | 2 | -1
COc1ccc(C(=O)Cn2c3ccccc3n3nc(CCC(=O)O)c(=O)nc23)cc1OC | -1 | 20229* | 0 | 2 | 0
CN(Cc1ccccc1NCC(=O)Nc1ccccc1C#N)C1CCCCC1 | 2 | 3270 | 0 | -4 | 5
CCC(=O)N1CCc2cc(S(=O)(=O)NCCC(=O)N3CCc4ccccc4C3)ccc21 | 3 | 10223 | 0 | -4 | 10
Cc1c(C(=O)N2CCN(CCc3ccccc3)CC2)oc2ccccc12 | -4 | 24130* | 0 | -3 | -4
COc1cc(CNCCCN2CCOCC2)cc(Br)c1OCC(=O)N1CCCCC1 | 13 | 18727* | 10 | 3 | 2
O=c1[nH]c(=O)n(-c2cccc(Cl)c2)c(O)c1/C=N/c1ccccn1 | -2 | 2611 | 0 | -1 | -20
O=c1c2ccccc2nnn1COc1cccc(Cl)c1 | -8 | 4697 | -1 | -2 | 3
COc1ccccc1N1CCN(Cc2ccc(OC)c(OC)c2OC)CC1 | -2 | u | 0 | -10 | -2
OC1COC(c2ccccc2)OC1C1OC(c2ccccc2)OCC1O (stereo unspecified) | -4 | 4168 | 0 | 4 | 7
CC(=O)CSc1nc2cc3c(cc2cc1C#N)OCCO3 | -4 | 3414 | 4 | 0 | 80*
N/C(=N\OC(=O)Cc1ccccc1)c1cccnc1 | 6 | 20077* | 7 | -7 | -2
CC(C)c1cc(C(=O)OCC(=O)NC2CC2)c(O)c(C(C)C)c1 | -6 | 2892 | 0 | -4 | -15
COc1ccc(CN(C(=O)c2ccccc2Br)C2CCS(=O)(=O)C2)cc1 (stereo unspecified) | 5 | 5715 | 0 | -7 | 4
CC(=O)NC1(C(F)(F)F)C(=O)N(Cc2ccccc2)C2=C1C(=O)CC(C)(C)C2 (stereo unspecified) | -2 | 10263 | 0 | 7 | 7
CCC(Oc1ccc(Br)cc1)C(=O)N1CCN(c2ncccn2)CC1 (stereo unspecified) | -2 | 4035 | 0 | -2 | 6
Cc1ccc(C(=O)c2oc3nc(C)cc(C)c3c2N)cc1 | -9 | 5983 | -1 | -2 | 7
CC1CCCCC1NC(=O)CCCn1c(=S)[nH]c2ccsc2c1=O (stereo unspecified) | -4 | 5411 | 0 | -2 | 10
NC(=O)Cn1c(=O)n(CCc2ccccc2)c(=O)c2c3c(sc21)CCCC3 | -5 | 16478* | -1 | -3 | -2
CCOc1ccccc1N1CCN(C(=O)c2cc[n+]([O-])cc2)CC1 | 13 | 5032 | 1 | 0 | 12
COc1ccc(CCNC(=S)N2CCN(S(=O)(=O)c3ccccc3F)CC2)cc1 | 4 | 5627 | 0 | -3 | -3
O=C(CSc1nnc(-c2ccc(S(=O)(=O)N3CCCC3)cc2)o1)NCc1ccco1 | 3 | 21711* | 2 | 1 | -2
CN(C)c1ccc(-c2nnn(CC(=O)Nc3ccccc3N3CCOCC3)n2)cc1 | 3 | 8942 | 1 | -4 | 2

Screening data (PubChem)
